# Source: PubChem
# ELG1 genotoxic: induces genotoxicity in HEK293T cells with luciferase-tagged ELG1; Potency, µM (top dose mostly 46 µM), for the others: at the highest dose activity change, positive = activation, most hits filed as activators; HEK293T ELG1-luciferase reporter, luminescence, 16 h; hit rate 1.3% among 330,000; note: % of control where 0% means no effect; nearly all actives have a fitted effect of over 60% in size
#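 HEK293T cells expressing luciferase-tagged ELG1 were exposed to compound or DMSO vehicle for 16 hr at 37 °C and 5% CO2. Luciferase activity was then measured with ONE-Glo after 30 min at room temperature.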
# ELG1 repair inh: blocks ELG1-dependent DNA repair in HEK293T cells; HEK293T ELG1-luciferase reporter, luminescence, 16 h; DNA damage induced by 5-fluorouridine; Potency, µM (highest dose often 46.1 µM), inactives show at the highest dose activity change, negative = inhibition, actives largely listed as inhibitors; hit rate 2.3% among 330,000; AID 504467; note: % is set by controls: 0 for no effect and ±100 for the full control effect; nearly all actives have a fitted effect of over 55% in size
#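 5-Fluorouridine DNA damage + compound/DMSO, 2,000 cells/well, 16 h, 37 °C/5% CO2. ONE-Glo, 30 min RT, luminescence. Readout = decrease in reporter signal.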
# FLuc counter: inhibits or activates purified firefly luciferase, miR-21 counter-screen; hit rate 6.9% among 360,000; purified FLuc, Km substrates, luminescence inhibition; Potency, µM (series often up to 57.5 µM), for inactives: at the highest dose activity change, negative = inhibition, most hits filed as inhibitors; AID 588342;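 note: plate controls were vehicle for no effect and reference inhibitor for full effect; nearly all actives have a fitted effect of over 55% in size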
#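 Purified P. pyralis luciferase, 10 nM final, with Km-level 10 uM D-luciferin and 10 uM ATP in 50 mM Tris acetate pH 7.5, 10 mM Mg acetate, 0.01% Tween-20, 0.05% BSA; 6-point qHTS titration about 60 µM downward; luminescence read.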
# Rab9 promoter act: activators of Rab9 promoter. AID 485297. hit rate 2.8% among 320,000. Potency, µM (series often up to 9.22 µM), for the others: top-dose activation, negative = inhibition, usual class: activators. Huh7 Rab9 promoter-luciferase reporter, luminescence, 24 h; note: % of control where 0% means no effect; nearly all actives have a fitted effect of over 60% in size
#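 Stable Rab9-luc Huh7, 1500 cells/well, 2 h settle; cmpd in DMSO, 24 h, 37 °C/5% CO2; luciferase reagent 10 min RT; luminescence.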
# NPC1 promoter act: NPC1 promoter activation. hit rate 2.4% among 320,000. AID 485313. Potency, µM (series often up to 9.22 µM), for the others: at the highest dose activation, usual class: activators. Huh7 NPC1 promoter luciferase reporter, 24 h; note: % of control where 0% means no effect; nearly all actives have a fitted effect of over 60% in size
#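 In 1536-well qHTS, Huh7 cells harboring an NPC1 promoter–luciferase construct received compound for 24 h; activation was quantified by luminescence following luciferase reagent addition.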
# SMN2 splice up: enhancers of SMN2 splice variant expression | HEK293 SMN2-luciferase splicing reporter, luminescence, 30-36 h | hit rate 2.8% among 210,000 | Potency, µM (highest dose often 46.1 µM), inactives show at the top dose activity change, positive = activation, actives largely listed as activators; note: % of control where 0% means no effect; nearly all actives have a fitted effect of over 55% in size
#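 HEK293 cells carry an SMN2 minigene-luciferase reporter in which exon 7 inclusion puts luciferase in frame. Cells were seeded at 2000 cells/well, attached for 10-12 hours, then exposed to compounds for 30-36 hours at 37C before ONE-Glo luminescence.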
# ELG1 FLuc counter: luciferase inhibition in cell-free luciferin readout for ELG1 hits; cell-free firefly luciferase luminescence counter-screen, ViewLux; AID 624247; Potency, µM (titrated, usually from 46.1 µM), for inactives: top-dose activity change, negative = inhibition, usual class: inhibitors; shares compounds with ELG1 repair inh; hit rate 3% among 350; note: % is set by controls: 0 for no effect and ±100 for the full control effect
# ELG1-Luc inh: inhibits ELG1-dependent DNA repair in HEK293T cells, confirmed. Potency, µM (series often up to 46.1 µM), for inactives: top-dose activity change, negative = inhibition, most hits filed as inhibitors. HEK293T ELG1-luciferase levels, luminescence; cells co-treated with 5-fluorouridine. AID 624248. hit rate 68% among 670. shares compounds with ELG1 repair inh; note: % is set by controls: 0 for no effect and ±100 for the full control effect; nearly all actives have a fitted effect of over 55% in size
# Target sequence (Q96QE3 whole entry, looked up): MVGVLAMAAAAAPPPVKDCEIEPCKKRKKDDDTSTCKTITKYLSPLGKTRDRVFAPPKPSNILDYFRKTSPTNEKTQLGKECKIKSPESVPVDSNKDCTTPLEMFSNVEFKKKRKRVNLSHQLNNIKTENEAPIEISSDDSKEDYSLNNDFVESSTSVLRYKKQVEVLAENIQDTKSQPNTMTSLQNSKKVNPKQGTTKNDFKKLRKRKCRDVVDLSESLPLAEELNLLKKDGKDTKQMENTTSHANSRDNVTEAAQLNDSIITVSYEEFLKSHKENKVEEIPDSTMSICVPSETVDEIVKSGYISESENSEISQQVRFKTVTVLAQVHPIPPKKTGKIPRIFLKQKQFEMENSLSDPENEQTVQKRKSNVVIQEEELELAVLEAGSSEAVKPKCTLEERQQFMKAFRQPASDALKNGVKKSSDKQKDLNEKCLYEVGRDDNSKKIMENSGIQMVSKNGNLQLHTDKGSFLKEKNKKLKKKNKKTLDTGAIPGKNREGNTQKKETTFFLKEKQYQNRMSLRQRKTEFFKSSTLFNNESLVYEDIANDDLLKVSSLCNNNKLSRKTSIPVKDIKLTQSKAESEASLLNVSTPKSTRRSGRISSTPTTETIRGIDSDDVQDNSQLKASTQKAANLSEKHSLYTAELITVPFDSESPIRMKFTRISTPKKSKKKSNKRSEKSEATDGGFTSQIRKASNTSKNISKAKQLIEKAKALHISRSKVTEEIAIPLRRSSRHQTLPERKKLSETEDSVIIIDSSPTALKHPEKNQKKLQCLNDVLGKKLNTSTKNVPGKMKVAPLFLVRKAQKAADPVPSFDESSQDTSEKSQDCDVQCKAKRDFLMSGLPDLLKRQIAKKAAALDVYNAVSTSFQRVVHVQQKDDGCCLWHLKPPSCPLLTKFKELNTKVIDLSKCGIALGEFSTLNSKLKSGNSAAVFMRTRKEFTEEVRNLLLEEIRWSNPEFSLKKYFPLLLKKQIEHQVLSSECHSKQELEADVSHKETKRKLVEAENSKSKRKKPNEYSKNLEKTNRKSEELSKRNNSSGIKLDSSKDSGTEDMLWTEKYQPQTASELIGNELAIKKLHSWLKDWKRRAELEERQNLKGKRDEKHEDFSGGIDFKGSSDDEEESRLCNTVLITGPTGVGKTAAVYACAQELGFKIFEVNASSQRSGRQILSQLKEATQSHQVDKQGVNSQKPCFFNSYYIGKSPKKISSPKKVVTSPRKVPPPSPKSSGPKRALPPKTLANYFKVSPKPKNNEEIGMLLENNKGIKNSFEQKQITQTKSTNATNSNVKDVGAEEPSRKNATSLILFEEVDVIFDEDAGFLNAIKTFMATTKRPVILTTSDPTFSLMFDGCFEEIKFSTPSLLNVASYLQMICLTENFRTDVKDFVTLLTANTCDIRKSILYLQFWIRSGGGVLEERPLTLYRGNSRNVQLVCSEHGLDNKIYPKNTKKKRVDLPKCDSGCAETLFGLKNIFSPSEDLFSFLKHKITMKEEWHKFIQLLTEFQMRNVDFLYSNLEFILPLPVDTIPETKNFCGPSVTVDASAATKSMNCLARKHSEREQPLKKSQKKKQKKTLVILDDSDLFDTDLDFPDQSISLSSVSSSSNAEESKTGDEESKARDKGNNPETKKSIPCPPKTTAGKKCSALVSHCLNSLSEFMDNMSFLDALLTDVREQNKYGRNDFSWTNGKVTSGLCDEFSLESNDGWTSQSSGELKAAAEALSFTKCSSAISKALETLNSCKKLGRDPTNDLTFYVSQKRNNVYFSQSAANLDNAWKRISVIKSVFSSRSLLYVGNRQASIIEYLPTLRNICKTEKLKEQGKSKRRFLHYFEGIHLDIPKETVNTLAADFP
# ELG1 MMS Luc: inhibits ELG1-dependent repair under MMS stimulation in HEK293T cells. HEK293T luciferase-tagged ELG1 level, MMS stimulated. shares compounds with ELG1 repair inh. Potency, µM (top dose mostly 46.1 µM), for the others: at the top dose activity change, negative = inhibition, usual class: inhibitors. hit rate 53% among 670; note: % is set by controls: 0 for no effect and ±100 for the full control effect; nearly all actives have a fitted effect of over 60% in size
# ELG1 5FU viab: confirmation of ELG1 repair inhibitors: viability with 5FU; shares compounds with ELG1 repair inh; cell viability with 5-FU, ELG1-dependent repair; Potency, µM (series often up to 46.1 µM), inactives show at the top dose activity change, negative = viability loss, hits mostly cytotoxic; 670 tested, under 10 active; AID 624250;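 note: ELG1-luc HEK293T cells cotreated with 5-fluorouridine at 10 µM final; viability measured 16 h after compound addition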
# ELG1 MMS viab: confirmation of ELG1 repair inhibitors: viability with MMS; Potency, µM (titrated, usually from 46.1 µM), for the others: at the highest dose activity change, negative = viability loss, hits mostly cytotoxic; AID 624251; shares compounds with ELG1 repair inh; hit rate 33% among 670; Cell viability with MMS, ELG1-dependent DNA repair;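 note: ELG1-luc HEK293T cells co-treated with 10 µM MMS; viability read 16 h after compound addition; % is set by controls: 0 for no effect and ±100 for the full control effect; nearly all actives have a fitted effect of over 60% in size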
# ELG1 unstim viab: affects unstimulated cell viability, ELG1 hit counter-screen; shares compounds with ELG1 repair inh; cell viability counter-screen, unstimulated, luminescence; Potency, µM (series often up to 45.9 µM), inactives show at the highest dose activity change, negative = loss of viability, actives largely listed as cytotoxic; hit rate 8% among 900;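 note: compound exposure lasted 16 hours before reading; % is set by controls: 0 for no effect and ±100 for the full control effect; nearly all actives have a fitted effect of over 55% in size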
# FLuc enzyme: counter-screen for ELG1 repair inhibitors: firefly luciferase inhibition. shares compounds with ELG1 repair inh. purified firefly luciferase, luminescence counter-screen. Potency, µM (top dose mostly 57.5 µM), for the others: at the top dose activity, negative = inhibition, most hits filed as inhibitors. hit rate 10% among 350. AID 624253; note: % is set by controls: 0 for no effect and ±100 for the full control effect
# Starred values were filed as active, the others as inactive; u = inconclusive; x = no result given; [ ] = dose if it differs, or a comment. A selection: hits, their analogues and other compounds. The true share with any hit is near 9.4%. Calls come from the whole dose curve; as a rule, active = well fitted curve in the direction sought with a large enough effect; inconclusive = small, poorly fitted or top-dose-only effect, or another doubt; inactive = no such curve, though single readings can be large; an effect the other way counts as inactive or inconclusive. Potency is the fitted concentration of half-maximal effect.
SMILES,ELG1 genotoxic,ELG1 repair inh,FLuc counter,Rab9 promoter act,NPC1 promoter act,SMN2 splice up,ELG1 FLuc counter,ELG1-Luc inh,ELG1 MMS Luc,ELG1 5FU viab,ELG1 MMS viab,ELG1 unstim viab,FLuc enzyme
Nc1c(C(=O)Nc2ccc([As](=O)(O)O)cc2)cnc2nnnn12,x,x,x,x,x,-4%[9.22 µM],x,x,x,x,x,x,x
C[C@@H]1C[C@H](C)C[C@H](C)[C@@H](O)CC(=O)O[C@H]([C@H]2CCC[C@H]2C(=O)O)C/C=C/C=C(/C#N)[C@H](O)[C@@H](C)C1,x,x,x,x,x,x,u,0.4µM*,0.79µM*,u,6.3µM*,u,5%
[O-][Cl+2]([O-])O,x,x,x,x,x,5%,x,x,x,x,x,x,x
CC1OC(=O)C(C(C)C)NC(=O)C(C(C)C)OC(=O)C(C(C)C)NC(=O)C(C)OC(=O)C(C(C)C)NC(=O)C(C(C)C)OC(=O)C(C(C)C)NC(=O)C(C)OC(=O)C(C(C)C)NC(=O)C(C(C)C)OC(=O)C(C(C)C)NC1=O (centres undefined),x,x,x,x,x,-61%,u,12%,0.035µM*,u,0.079µM*,0.035µM*,4%
CC(=O)O[C@H]1C[C@@H](O[C@@H]2[C@H](C)O[C@H](O[C@@H]3[C@H](C)O[C@H](O[C@@H]4CC[C@@]5(C)[C@@H](CC[C@]6(C)[C@]5(C)C[C@H](O)[C@]5(C)[C@@H](C7=CC(=O)OC7)CC[C@@]56O)C4)C[C@@H]3O)C[C@@H]2O)O[C@@H](C)[C@H]1O[C@H]1O[C@@H](CO)[C@@H](O)[C@@H](O)[C@@H]1O,x,x,x,x,x,-58%[20.6 µM],u,1.1µM*,0.6µM*,u,1.7µM*,u,3%[35.2 µM]
CO/C1=C\C(C)=C\[C@@H](C)[C@@H](O)[C@H](C)C/C(C)=C/C=C/[C@H](OC)[C@H]([C@@H](C)[C@@H](O)[C@H](C)[C@H]2C[C@@H](O)[C@H](C)[C@@H](C(C)C)O2)OC1=O,x,x,x,x,x,-59%,5%,-3%,-19%,-8%,u,u,-1%
CCCCn1c(O)c(C(C)=NCCc2c[nH]c3ccccc23)c(=O)[nH]c1=O,-5%,u,-2%,-11%,7%,x,x,x,x,x,x,x,x
CC(=O)OC1CC[C@]2(C)C(CCC3C2CC[C@]2(C)C(C4=CC(=O)OC4)C(OC(C)=O)CC32O)C1 (some centres undefined),x,x,x,x,x,-88%,x,1.4µM*,0.89µM*,u,1.3µM*,0.63µM*,x
C[C@@H]1C[C@@H]2[C@H]([C@H]3C=C(COC(=O)c4ccccc4)[C@@H](O)[C@]4(O)[C@@H](O)C(OC(=O)c5ccccc5)=C[C@@]14C3=O)C2(C)C,x,x,x,x,x,x,96%,x,x,x,x,u,-1%
O=C(Nc1ccncc1)c1cccn(Cc2ccccc2)c1=O,1%,3.3µM*,-14%,-29%,-27%,-75%,x,8%,2.2µM*,2%,2.5µM*,u,x
CC(=O)OC1CCC23C(=O)OC45CCC(C6=CC(=O)OC6)C4(C)CCC2C5CCC3(O)C1 (centres undefined),x,x,x,x,x,x,x,1.3µM*,0.63µM*,u,1.3µM*,0.44µM*,x
O=C(Nc1ccon1)c1cccn(Cc2ccccc2)c1=O,x,x,-2%,x,x,x,x,x,x,x,x,x,x
O=C(CCn1c(=O)oc2ccccc21)N1CCC2(CC1)OCCO2,-1%,u,-9%,3%,9%,5%,x,x,x,x,x,x,x
O=C(c1cncc(Br)c1)N1CCN(S(=O)(=O)c2ccc3ccccc3c2)CC1,-4%,u,x,x,x,x,x,x,x,x,x,x,x
COc1ccc(C(=O)CC2(CC(=O)c3ccc(OC)cc3)C(=O)N(C)C(=O)N(C)C2=O)cc1,7%,1.6µM*,3%,-1%,0%,6%,x,0.5µM*,3%,u,1%,-4%,x
CC(=O)OCC1=C[C@H]2[C@@H]3C(C)(C)[C@]3(OC(=O)Cc3ccccc3)C[C@@H](C)[C@]2(O)[C@@H]2C=C(C)C(=O)[C@@]2(O)C1,x,x,x,x,x,x,x,x,x,x,x,u,x
